This is part of a sample that, as a whole, favours compounds with a hit. Of some 83,000 tested, about 20% had one in any assay.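 Method: cells in 96-well plates; compound added at one concentration; 48 h incubation; percent growth measured; values under 10 scored active.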 Values without a mark were called inactive. Calls of active or inactive are those of the source.
Legend:
Test in all cases: NCI-60 one-dose screen, 48 h (100 = growth as untreated, 0 = no growth, -100 = all killed)
Settings in all cases: 10 µM unless noted
[1] = system: DU-145 prostate
[2] = system: K-562 leukemia
[3] = system: MALME-3M melanoma
[4] = system: MDA-MB-231 breast
[5] = system: RXF 393 renal
[6] = system: SF-268 CNS
[7] = system: SF-295 CNS
[8] = system: SF-539 CNS
[9] = system: UACC-257 melanoma
[10] = system: M14 melanoma
[11] = system: HCT-15 colon
[12] = system: HT29 colon
[13] = system: SNB-75 CNS
[14] = system: SNB-19 CNS
[15] = system: U251 CNS
[16] = system: PC-3 prostate
[17] = system: SK-MEL-5 melanoma
[18] = system: UACC-62 melanoma
[19] = system: LOX IMVI melanoma
[20] = system: SK-MEL-28 melanoma

Row | Structure (SMILES) | growth [1] [%] | growth [2] | growth [3] | growth [4] | growth [5] [%] | growth [6] [%] | growth [7] | growth [8] [%] | growth [9] | growth [10] | growth [11] | growth [12] | growth [13] [%] | growth [14] [%] | growth [15] [%] | growth [16] [%] | growth [17] | growth [18] | growth [19] | growth [20] [%]
1 | COc1cccc(-c2nn(-c3ccccc3)cc2-c2ccnc(NCCNC(=O)Nc3cccc(C(F)(F)F)c3)c2)c1 | 26.2 | 2.52% (active) | 51.2% | -10% (active) | 21.6 | 35.2 | 27.6% | 57.7 | 27.6% | 7.52% (active) | 6.17% (active) | -43.6% (active) | 46.3 | 36 | 19.9 | 17.1 | 39.2% | -7.83% (active) | -77.3% (active) | 32.5
2 | O=[N+]([O-])c1ccc(N2c3ccncc3Sc3ccncc32)cc1 | 117 | 83% | 122% | 77.1% | 83.6 | 129 | 103% | 99.3 | 113% | 106% | 96.5% | 121% | 98.9 | 107 | 93.4 | 88.1 | 112% | 93.2% | 81.7% | 115
3 | O=c1[nH]ccc2nc(N3CCC(O)CC3)nc(Nc3ccc(N4CCOCC4)cc3)c12 | 59.8 | 70.1% | 28.4% | 64.3% | 15.6 | 61.9 | 108% | 28.7 | 53.2% | 41.4% | 31.2% | 23.2% | 63.5 | 97.1 | 88.2 | 89.8 | 39% | 80.3% | 46.4% | 82.6
4 | C=CCOC1=CC(=O)c2ccccc2C1=O | 59.9 | 26.8% | 69% | 77.3% | 111 | 82 | 98.1% | 116 | 55.8% | 79.5% | 94.9% | 80.5% | 48 | 104 | 86.7 | 85.9 | 27.3% | 57% | 3.82% (active) | 87
5 | Oc1ccc(CN2CCC(N3CCOCC3)CC2)c2cccnc12 | 29.3 | 12.9% | -0.979% (active) | 31% | 13.1 | 32.3 | 5.68% (active) | 13.6 | 7.47% (active) | 24.2% | 17.7% | 103% | 32 | 17.6 | 16.9 | 15.3 | -45.8% (active) | 12.9% | 15.2% | 39.5
6 | Cc1ccc2nc(NC(=O)CSc3nc(Nc4ccc([N+](=O)[O-])cc4)c(C#N)c(-c4ccccc4)n3)sc2c1 | 104 | 87.6% | 110% | 93.7% | 92.7 | 93.7 | 95.6% | 92.8 | 105% | 114% | 93.6% | 96.7% | 85.6 | 93.9 | 93.2 | 93.8 | 98% | 86% | 96.7% | 109
7 | NS(=O)(=O)c1cnccc1Oc1cccc2cccnc12 | 108 | 82.4% | 96% | 102% | 104 | 101 | 120% | 88.3 | 114% | 98.8% | 90.5% | 107% | 89.6 | 99.6 | 102 | 95.9 | 106% | 104% | 96% | 109
8 | COc1ccc(OC)c(-c2c(C#N)c(-c3ccc(Cl)cc3)nc3c2c(-c2ccccc2)nn3-c2ccccc2)c1 | 99.1 | 97.7% | 101% | 101% | 101 | 96 | 109% | 98.8 | 100% | 101% | 105% | 109% | 85.1 | 100 | 98.7 | 92 | 110% | 90.7% | 94.4% | 105
